D2 ag-1: Beta-Arrestin HTS for Positive Allosteric Modulators of the Human D2 Dopamine Receptor: Agonists; DiscoveRx PathHunter D2 beta-arrestin, luminescence, 90 min; 100% = 57 uM dopamine signal; activation, % (test concentration not listed); 0.084% of 360,000 active; AID 624465, 2012; in the data active means activation above about 40%; inconclusive means between about 15% and that limit
Target sequence (P14416 whole entry, looked up): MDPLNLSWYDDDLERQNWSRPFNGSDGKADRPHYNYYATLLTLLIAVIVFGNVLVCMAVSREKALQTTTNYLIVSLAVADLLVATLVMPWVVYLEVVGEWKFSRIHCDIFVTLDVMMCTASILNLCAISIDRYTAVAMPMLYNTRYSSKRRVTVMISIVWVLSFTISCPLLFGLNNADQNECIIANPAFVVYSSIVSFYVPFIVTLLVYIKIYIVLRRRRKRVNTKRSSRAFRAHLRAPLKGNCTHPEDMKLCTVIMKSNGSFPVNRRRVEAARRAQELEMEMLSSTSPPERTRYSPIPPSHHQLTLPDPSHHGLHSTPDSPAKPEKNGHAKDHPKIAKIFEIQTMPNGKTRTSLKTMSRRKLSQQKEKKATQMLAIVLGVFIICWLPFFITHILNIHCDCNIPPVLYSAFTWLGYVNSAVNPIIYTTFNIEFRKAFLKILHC
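Agonist mode: compounds alone added to overnight-plated D2 PathHunter cells for 90 min at 37 C, with 57 uM final dopamine (EC100) defining full response. Beta-arrestin recruitment detected by chemiluminescent reagent, read after 1 h at ambient temperature.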
D2 antag: HTS Assay for Allosteric Antagonists of the Human D2 Dopamine Receptor: Primary Screen for Antagonists. HEK293 TREx D2 cells, calcium flux, dopamine EC80. inhibition, % at 10 µM. 2% of 340,000 active. AID 485344, 2010; in the data active means inhibition above about 30%; inactive means below that, where a call was filed
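Antagonism is scored as inhibition of an EC80 dopamine-evoked calcium signal in a force-coupled, tetracycline-inducible HEK293 T-REx D2 line, with compound present 180 s before agonist.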
D2 PAM-1: Beta-Arrestin HTS for Positive Allosteric Modulators of the Human D2 Dopamine Receptor: Potentiators | DiscoveRx D2 beta-arrestin cells, luminescence, 90 min; 100% = 57 uM dopamine signal | potentiation, % (concentration not given with the values) | 0.23% of 360,000 active | AID 624464, 2012; in the data active means potentiation above about 50%; inconclusive means mostly about 30% to 49%
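D2 cells co-treated with compound plus 50 nM dopamine (EC20) for 90 min at 37 deg C to detect potentiation. Beta-arrestin recruitment was read as enzyme-fragment luminescence after 1 h at ambient temperature. Full response was set by 57 uM dopamine.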
D2 PAM-2: HTS Assay for Positive Allosteric Modulators of the Human D2 Dopamine Receptor: Primary Screen for Potentiators | D(2) dopamine receptor (Homo sapiens), P14416 | AID 485347, 2010 | potentiation, % at 10 µM | 0.34% of 340,000 active | HEK293 T-REx D2, calcium flux, EC20 dopamine potentiation;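 active means potentiation over 3 SD above the plate norm, cut at about 30% in these data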
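Potentiation of an EC20 dopamine calcium response measured kinetically over 180 s, after a preceding 180 s compound-only read flagging agonists. Cells: inducible Hek293 Trex D2 line, 4000/well, cultured overnight at 30 C before dye loading.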
D2 ag-2: HTS Assay for Allosteric Agonists of the Human D2 Dopamine Receptor: Primary Screen for Agonists; D(2) dopamine receptor (Homo sapiens), P14416; HEK293 T-REx D2 cells, calcium flux agonist mode; activation, % at 2 µM; 0.53% of 340,000 active; AID 485358, 2010;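 active means activation over 3 SD above normal in the single-dose calcium agonist read, cut at about 30% in these data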
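HEK293 Trex D2 cells, tetracycline-induced, o/n 30 C 5% CO2; no-wash Ca dye, RT 30–90 min; 10-cycle baseline, 23 nl cpd added, kinetic Ca read 180 s; agonist hits = positive Ca response.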
Each line names hits and unclear results; the compound was inactive in the other large screens. Rows were chosen to be rich in hits. Some 2.4% of all compounds tested hit in one or more screens of this group.

CC1CCCN(S(=O)(=O)c2ccc(S(=O)(=O)N3CCC4(CC3)OCCO4)cc2)C1 (configuration not stated)	D2 antag 39.7
CN(C)/C=C1\Oc2ccc3ccccc3c2C1=O	none
COc1ccc(CCn2c(C)nc3c(c(=O)c4ccccc4n3C)c2=O)cc1	D2 antag 49
CC(C)CCN1CCN(Cc2cccc3nonc23)CC1CCO (configuration not stated)	D2 antag 54
COc1cc(OC)cc(C(=O)OCC(=O)Nc2ccc3[nH]c(=O)[nH]c3c2)c1	D2 antag 35.5
CC(Oc1ccc(F)cc1)C(=O)NCC1(N(C)C)CCCCC1 (configuration not stated)	none (no result: D2 ag-1, D2 antag, D2 PAM-1)
COC(=O)CC1Oc2ccc(F)cc2-n2cc(-c3ccc(Cl)cc3)nc21 (configuration not stated)	none (no result: D2 ag-1, D2 antag, D2 PAM-1)
Cc1cccc(S(=O)(=O)Nc2ccc(-c3cn4ccccc4n3)cc2)c1	none
COc1cccc(Cn2cccc(NC(=O)NC3CCCCC3)c2=O)c1	D2 PAM-2 30.6
CCC1ON(c2ccccc2)C2c3nc4ccccc4n3CC12 (configuration not stated)	D2 antag 36
COc1cc(NC(=O)Cn2cnc3sc(C)c(S(=O)(=O)N4CCC(C)CC4)c3c2=O)cc(OC)c1OC	none (no result: D2 ag-1, D2 antag, D2 PAM-1)
COc1ccc(-c2[nH]ncc2/C=N/NC(=O)c2ccc(Br)cc2)c(OC)c1	D2 antag 48
CC1CCCCN1C(=O)/C=C/c1ccccc1[N+](=O)[O-] (configuration not stated)	D2 antag 30
O=[N+]([O-])c1ccc(C2=NN(c3ccccc3)C(c3ccco3)C2)cc1 (configuration not stated)	D2 ag-2 56.1
O=C(NC(=S)Nc1nc2c(s1)CCCC2)c1ccccc1	D2 antag 34.8
O=C(CC(=O)NCc1ccc(Cl)cc1)NCc1ccc(Cl)cc1	none
O=S(=O)(c1ccc(F)cc1)N1CCC(O)(c2ccc3c(c2)OCO3)CC1	none
CCCCC(=O)OCc1nc2ccccc2s1	D2 PAM-2 42
COc1ccc(Br)c(Cn2c(C)c(C(=O)NCc3ccccc3C(F)(F)F)sc2=O)c1	none (no result: D2 antag, D2 PAM-2, D2 ag-2)
CC(=O)Nc1sc(N/N=C\c2ccccc2F)nc1-c1cccs1	D2 ag-1 inconclusive, D2 PAM-1 64
CCOC(=O)N1CCC(NCCNC(=O)c2cccc(F)c2)CC1	D2 antag 60
Cc1cc(C)cc(N=Cc2[nH]c3ccc(Br)c(Cl)c3c2O)c1	D2 ag-2 34
Cc1nc2scc(C)n2c(=O)c1S(=O)(=O)N1CCN(c2ccccc2)CC1	D2 antag 32
O=C1c2cc3ccccc3c(-c3ccccc3)c2C(=O)N1c1ccccn1	D2 antag 46
CC1CCCC(NC(=O)c2cn(C)c3ccc(S(=O)(=O)N4CCCC4)cc3c2=O)C1C (configuration not stated)	D2 antag 31 (no result: D2 ag-1, D2 PAM-1)
CCOC(=O)C1CCCN(Cc2cccc(Oc3ccccc3)c2)C1 (configuration not stated)	D2 antag 39.5
Cc1ccc(S(=O)(=O)N(CC(=O)NCc2ccco2)C2CCCCC2)cc1	none
Cc1ccc(OCCN2CCN(CC(O)Cn3c4ccccc4c4ccccc43)CC2)cc1 (configuration not stated)	D2 antag 62.7, D2 ag-2 62.7 (no result: D2 ag-1, D2 PAM-1)
O=C(c1cc(F)ccc1F)C1CCCN(C(=O)CCN2CCCCO2)C1 (configuration not stated)	D2 antag 32
COc1ccc(OCC(=O)NCCCN2CCOCC2)cc1	D2 antag 32
c1ccc(SCCOCCN2CCc3ccccc3C2)cc1	D2 antag 75
CCC(=O)Nc1ccc2c(c1)nc(CCN1CCC(C)CC1)n2C	none
Cc1cc(C)cc(OCC(O)CN2CCN(Cc3ccc4c(c3)OCO4)CC2)c1 (configuration not stated)	none
COc1ccccc1N1CCN(CC(=O)c2c(C)n(C)c3ccccc23)CC1	none
O=C(CSc1nc2c(sc3ccccc32)c(=O)n1CCCN1CCCC1)NCC1CCCO1 (configuration not stated)	D2 PAM-2 41
O=C(OCC(=O)N1CCCc2ccccc21)c1ccc(C(F)(F)F)cc1	none
O=C(Nc1ccccc1)N1CCc2ccccc21	none
COc1ccccc1NC(=O)NCCN1CCN(c2cccc(Cl)c2)CC1	D2 antag 53
CCN(CC(=O)NCc1ccc(Cl)cc1)C(=O)COc1cccc(C(F)(F)F)c1	none
COC(C[C@@H](O)CC(=O)[C@@H](C)OCc1ccccc1)OC	none
Cc1c(C(=O)O)sc2ncnc(N3CCCCC3C)c12 (configuration not stated)	D2 PAM-2 33
O=C(CN1CCN(S(=O)(=O)c2ccc(Br)cc2)CC1)Nc1ccc(F)cc1F	none
O=Cc1ccc2noc(-c3ccc(Cl)cc3)c2c1	D2 ag-1 inconclusive, D2 PAM-1 79.7 (no result: D2 antag, D2 PAM-2, D2 ag-2)
Cn1c(=O)oc2cc(NC(=O)CCl)ccc21	D2 antag 32
COc1cc(-c2nc(C(=O)NC3CCCCC3)cc3c2[nH]c2ccccc23)cc(OC)c1OC	none
Cc1cc(C)c(S(=O)(=O)N2CCCC2=O)c(C)c1N(C)S(C)(=O)=O	D2 antag 38
Cc1ccc(S(=O)(=O)N2CCCCC2)cc1C(=O)OC1CCCCC1=O (configuration not stated)	none
Cc1ccc(S(=O)(=O)NC(C)C(=O)NC(C)c2cccs2)cc1 (configuration not stated)	D2 PAM-2 32
COc1ccc(NC(=O)c2ccc(NC(=O)CN3CCN(c4ccc(O)cc4)CC3)cc2)cc1	D2 ag-1 124 (no result: D2 antag, D2 PAM-2, D2 ag-2)
COCc1cc(CN2CCN(CCCc3ccccc3)C(CCO)C2)ccc1OC (configuration not stated)	none
CC(C)CN(C(=O)c1cccc(S(=O)(=O)N2CCN(c3ccc(F)cc3)CC2)c1)C1CCS(=O)(=O)C1 (configuration not stated)	D2 antag 34.6
Cc1ccc(S(=O)(=O)N(C(=O)c2ccco2)c2cc3sc(=O)oc3c3ccccc23)cc1	D2 ag-1 inconclusive, D2 PAM-1 63
Cc1cc(C)n(-c2ccc(C(=O)N3CC(C)OC(C)C3)cc2)n1 (configuration not stated)	D2 antag 34
COCc1nnc(NC(C)=O)s1	D2 antag 32
CN1CCN(CC(C)(C)NS(=O)(=O)c2ccc(Cl)cc2)CC1	none
O=C(NNS(=O)(=O)c1ccc(Cl)cc1)c1sccc1-n1cccc1	none (no result: D2 antag, D2 PAM-2, D2 ag-2)
CC(C)Cn1c(=O)c2sccc2n2c(CCCC(=O)NCCc3ccc(Cl)cc3)nnc12	none (no result: D2 ag-1, D2 antag, D2 PAM-1)
COCCN1C(=O)c2[nH]nc(-c3ccccc3O)c2C1c1ccc(Cl)c(Cl)c1 (configuration not stated)	none (no result: D2 ag-1, D2 antag, D2 PAM-1)
COc1cc(C(C)=O)ccc1OCC(O)CN1CCN(c2ccc(C)cc2C)CC1 (configuration not stated)	none
Cc1c(Cl)cccc1NC(=O)CC1NCCNC1=O (configuration not stated)	D2 antag 33.6
Cc1ccc(C2=CC(=O)C[C@H](c3ccc(Cl)cc3)C2)cc1	none
CCCn1c(SCC(=O)N2c3ccccc3CC2C)nnc1-c1ccco1 (configuration not stated)	D2 PAM-2 43
Cc1cccn2c(=O)c3cc(C#N)c(=O)n(-c4nnc(SCc5ccccc5F)s4)c3nc12	none (no result: D2 ag-1, D2 antag, D2 PAM-1)
COCCSc1ccccc1C(=O)Nc1ccc(Cl)cc1	D2 antag 58
